Assay results taken from paper PMC4336329 (PLoS ONE, 2015).
About 14,000 (4.5%) of roughly 310,000 compounds showed an effect of 50% or more. The effect is printed as a negative number. This is one part of a sample in which strong results are shown more often than they occur.

The compounds below were run against human ether-à-go-go-related gene (hERG) potassium channel (human, UniProt Q12809) (assay: primary screen, population patch clamp on CHO cells stably expressing hERG; higher = less effect of the substance).
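Note: peak tail current of the secondary pulse compared with the same well before compound.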

Sequence of human ether-à-go-go-related gene (hERG) potassium channel (Q12809 whole entry, looked up): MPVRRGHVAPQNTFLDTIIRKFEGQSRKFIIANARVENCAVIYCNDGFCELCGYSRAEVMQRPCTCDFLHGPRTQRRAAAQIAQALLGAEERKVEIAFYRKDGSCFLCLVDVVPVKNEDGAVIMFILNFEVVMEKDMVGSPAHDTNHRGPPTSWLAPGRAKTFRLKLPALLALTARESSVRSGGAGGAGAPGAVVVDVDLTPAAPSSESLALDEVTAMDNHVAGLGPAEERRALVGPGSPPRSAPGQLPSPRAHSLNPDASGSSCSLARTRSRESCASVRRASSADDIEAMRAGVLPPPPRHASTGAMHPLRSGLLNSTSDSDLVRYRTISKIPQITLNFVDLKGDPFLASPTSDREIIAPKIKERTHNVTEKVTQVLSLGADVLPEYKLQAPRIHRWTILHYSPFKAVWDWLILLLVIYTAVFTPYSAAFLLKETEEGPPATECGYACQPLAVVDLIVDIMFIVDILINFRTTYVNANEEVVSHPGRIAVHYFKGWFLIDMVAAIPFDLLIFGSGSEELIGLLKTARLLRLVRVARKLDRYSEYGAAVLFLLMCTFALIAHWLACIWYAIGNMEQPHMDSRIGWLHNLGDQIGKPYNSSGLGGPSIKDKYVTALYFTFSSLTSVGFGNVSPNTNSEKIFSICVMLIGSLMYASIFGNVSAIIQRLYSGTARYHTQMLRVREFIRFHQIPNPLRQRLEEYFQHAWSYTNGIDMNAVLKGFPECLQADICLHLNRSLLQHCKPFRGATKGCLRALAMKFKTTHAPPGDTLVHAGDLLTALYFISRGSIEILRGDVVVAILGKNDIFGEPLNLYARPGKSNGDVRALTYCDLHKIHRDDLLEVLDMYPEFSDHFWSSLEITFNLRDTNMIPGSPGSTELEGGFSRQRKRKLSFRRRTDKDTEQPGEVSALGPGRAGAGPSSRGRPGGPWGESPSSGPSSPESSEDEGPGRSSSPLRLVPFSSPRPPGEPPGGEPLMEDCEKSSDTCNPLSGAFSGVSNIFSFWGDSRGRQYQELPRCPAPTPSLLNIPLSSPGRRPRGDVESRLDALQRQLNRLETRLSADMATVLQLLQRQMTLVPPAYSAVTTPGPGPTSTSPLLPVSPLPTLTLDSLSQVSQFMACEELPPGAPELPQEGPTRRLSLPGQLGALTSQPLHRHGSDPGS

SMILES	hERG current change (%, negative = inhibition) at 10uM
CCC(=O)N1CCc2cc(S(=O)(=O)CCC(=O)NCCc3ccc(OC)c(OC)c3)ccc21	-0.229%
C[C@@H](C(=O)O)[C@@H]1C[C@@]1(C)[C@@H](NC(=O)OCc1ccccc1)c1ccccc1	16.8%
COC(=O)C(NC(=O)c1ccc(F)cc1)(Nc1ncc(S(=O)(=O)c2ccc([N+](=O)[O-])cc2)s1)C(F)(F)F (centres unmarked)	-52.9%
Cc1ccc(C(CC(=O)NCCCN(C)C)c2ccc(OC(C)C)cc2)cc1 (centres unmarked)	-42.9%
CCSCCOC(=O)C1=C(C)NC(=O)NC1c1ccc2c(c1)OCO2 (centres unmarked)	-13.4%
CCC(=NCc1ccccc1)c1c(C(F)(F)F)[nH]n(-c2nc3ccccc3s2)c1=O	12.6%
CC1CN(C(=O)N2CCCCC2)CCN1C(=O)N1CCCCC1 (centres unmarked)	16.9%
COc1cccc(COCC(O)CN2CCC(C(N)=O)CC2)c1 (centres unmarked)	12.3%
COc1ccc(C2C(C#N)=C(N)OC3=C2C(=O)CCC3)cc1Cn1nc(C)c([N+](=O)[O-])c1C (centres unmarked)	-13.3%
CCC(=O)Nc1ccc(C(=O)N/N=C/c2ccccc2[N+](=O)[O-])cc1	14.1%
Cc1cc(Cl)ccc1OCc1cn2cccnc2n1	-17.5%
CN(C)S(=O)(=O)N1CCC(c2ccc(F)cc2)C(COc2ccc3c(c2)OCO3)C1 (centres unmarked)	10.2%
O=C(COC(=O)c1cc([N+](=O)[O-])ccc1NCCO)Nc1ccc2c(c1)OCO2	5.75%
Cc1ccc(S(=O)(=O)N2CCN(c3ccc(N4CCOCC4)nn3)CC2)cc1[N+](=O)[O-]	-4.74%
O=C(Cn1nnc(-c2ccccc2)n1)NNC(=O)c1ccc(Br)cc1	17.6%
Cc1cccc(OCC(=O)O/N=C(\N)Cc2ccc([N+](=O)[O-])cc2)c1	-32.5%
COc1cccc(SCC2CSc3nc4ccccc4c(=O)n32)c1 (centres unmarked)	-22.3%
OCCC1CN(Cc2ccccc2-c2ccco2)CCN1Cc1ccsc1 (centres unmarked)	-51%
Cc1nc2ccccc2c(=O)n1/N=C/c1ccccc1	-0.523%
CCOC(=O)c1ccc(N2C(=O)CC(C3CCCO3)C2=O)cc1 (centres unmarked)	-11.2%
Cc1c(NC(=O)CN2CCN(c3ccc(O)cc3)CC2)c(=O)n(-c2ccccc2)n1C	21%
O=C(Cn1ncc2c([nH]c3ccccc32)c1=O)N1CCN(c2ccccc2F)CC1	1.65%

SMILES	hERG current change (%, negative = inhibition) at 10uM
COC(=O)Cc1ccc(NC(=S)NCCO)cc1	17.6%
Fc1ccc(NC(=S)N/N=C/c2ccc(F)c(F)c2)c(F)c1	13%
CNCc1ccccc1OCc1ccccc1F.Cl	-4.37%
CCCn1nc(C(=O)NNC(=O)CCOc2ccccc2OCC)c2ccccc2c1=O	-21.8%
Cc1ccc(/C=N/n2c(C)nc3ccccc3c2=O)o1	10.9%
COc1cccc(Cn2c(=O)c3[nH]cnc3n(-c3ccccc3C)c2=O)c1	-1.8%
Cc1ccc2oc(C(=O)N3CCC(C(N)=O)(N4CCCCC4)CC3)c(C)c2c1	-27%
COc1cc(C(=O)NNC(=O)CSc2nnc3ccccn23)cc(OC)c1OC	15.4%
C=C(C)c1cccc(C(C)(C)NC(=O)NCC2CCCO2)c1 (centres unmarked)	3.74%
Cc1nnc(NC(=O)c2cc(-c3ccco3)nc3ccccc23)s1	2.18%
Cc1nnc(N2CCC(C(=O)N3CCCCCC3)CC2)c2nn(-c3ccc(Cl)cc3)c(C)c12	-65.2%
O=C(Nc1ccc[n+](CC(=O)c2cccc3ccccc23)c1)c1ccccc1.[Br-]	-58.9%
O=C(Nc1cccc(S(=O)(=O)N2CCCCC2)c1)C1CC1	-10.6%
CNc1nc(NCCOC23CC4CC(CC(C4)C2)C3)nc(OCC(F)(F)F)n1	8.55%
O=C(COc1ccc(-c2ccccc2)cc1)N1CCCC1	-54.5%
CCC1(CCCC(=O)c2ccc(F)cc2)C(=O)NC(=S)NC1=O	-3.66%
Cc1ccc2c(c1)N(CCCC(=O)Nc1cccc(C(F)(F)F)c1)C(=O)CO2	12.9%
O=C(O)c1ccc(NC(=S)NC(=O)C(c2ccccc2)c2ccccc2)cc1	-6.52%
CC(=O)Nc1ccccc1-c1nn[nH]n1	0.73%
O=C(OCC(=O)N1CCN(C(=O)c2ccco2)CC1)c1cn(-c2ccccc2)nc1-c1ccccc1	-67%
O=C(C1CCCCC1)N1CCC(c2nc3ccccc3[nH]2)CC1	-5.51%
Cc1ccc(-c2cc(-c3ccccc3)cc(-c3ccccc3)[n+]2-c2ccccc2)cc1.[O-][Cl+3]([O-])([O-])[O-]	-82.1%

SMILES	hERG current change (%, negative = inhibition) at 10uM
CCCC[N+]12C3C[C@H](C4[C@H](O)[C@]5(C[C@@H]41)c1ccccc1N(C)[C@@H]35)[C@H](CC)[C@H]2O.[I-] (some centres unmarked)	-56.4%
Cc1ccc(-c2nc(N/N=C/c3ccncc3)c3ccccc3n2)cc1	3.06%
CN(CC(=O)Nc1ccc(Cl)cc1)C(=O)CCNC(=O)c1ccc(Cl)cc1	-67.7%
CCOC(=O)N1CCN(Cc2nnc(-c3ccccc3Cl)o2)CC1.Cl	11.4%
COc1ccc(NC(=O)CCN2CCN(S(=O)(=O)c3ccc(F)cc3)CC2)cc1	-6.32%
Cc1noc(C)c1CSCC(=O)Nc1cc(S(C)(=O)=O)ccc1Cl	0.564%
COc1ccc(Br)cc1/C=N/N1C(=O)CSC1=S	17.3%
CCNCc1nc2cc(Cl)ccc2c(=O)[nH]1.Cl	4.64%
Cc1cc(C)c2cc(CN(CCN3CCCC3)C(=O)Nc3ccc(F)cc3)c(=O)[nH]c2c1	-74.4%
Cc1ccc(Cn2nnnc2CN2CCC(NC(=O)c3ccc(Br)cc3)CC2)cc1	-44.7%
CC1CCc2sc(C(=O)NCCCn3ccnc3)cc2C1 (centres unmarked)	-1.07%
Cc1ccc(N2C(=O)C3C4C=CC(CC4)C3C2=O)cc1Br (centres unmarked)	15.4%
CCCc1cc(NCCCCO)n2c(nc3ccccc32)c1C#N	-53.1%
Cc1cc(Nc2cccc(F)c2)n2c(n1)nc1ccccc12	3.44%
CCOc1ccccc1-c1nc(CN2CCCN(C(=O)c3ccco3)CC2)c(C)o1	9.83%
Cc1oc2nc(SCC(=O)NC3CCCCC3)nc(N)c2c1C	-14.8%
CC(C)c1nc(SCC(=O)NCc2ccccc2)n[nH]1	2.8%
Cc1cccc(NC(=S)N/N=C2\CC(C)(C)Oc3ccc(O)cc32)c1	8.34%
CCOC(=O)c1c(N)sc2c1CCN(CCc1ccccc1)C2	-28.6%
O=C(CCS(=O)(=O)c1cccc2nonc12)Nc1ccc(Br)cc1	7.91%
CC1(C)Cc2c(cnn2-c2cccc(F)c2)C(NC(=O)c2ccc(=O)[nH]n2)C1 (centres unmarked)	-70.2%
Cc1ccc(NC2CCCN(C(=O)c3ccoc3C)C2)cc1C (centres unmarked)	-1.68%

SMILES	hERG current change (%, negative = inhibition) at 10uM
Cc1cc(Nc2ccc(F)c(Cl)c2)n2nc(C)nc2n1	-18%
COc1cc(NC(=O)C/C(C)=N/NC(=O)c2cccs2)c(OC)cc1Cl	-14.4%
O=C(Nc1nnc(-c2ccccc2Cl)s1)C1CCN(S(=O)(=O)c2ccc(Cl)cc2)CC1	28.1%
CCn1c(SC)nnc1-c1sc2cc(Cl)ccc2c1Cl	-55.4%
CC(C)(C)c1ccc(COc2ccsc2C(=O)O)cc1	-6.72%
Cc1ccc(NC(=O)COc2coc(CN3CCN(c4ccccc4)CC3)cc2=O)cc1	1.7%
Cc1ccccc1CN1CCN(C/C=C/c2ccccc2)CC1	8.81%
COCCCn1c(C(=O)N2CC(C)OC(C)C2)cc2c(=O)n3ccccc3nc21 (centres unmarked)	-9.36%
CN1C[C@H](CO)C[C@@H]2c3cccc4[nH]cc(c34)C[C@H]21	-7.36%
Cc1ccc(CN2CCN(Cc3cnn(-c4ccc(F)cc4)c3)CC2CCO)o1 (centres unmarked)	-56.1%
CCCCN(C)CCC(=O)Nc1ccc(OC)cc1OC	5.11%
CC(OC(=O)c1cccc(S(=O)(=O)N2CCOCC2)c1)C(=O)NC1CCCCC1C (centres unmarked)	5.52%
OCC1(CCCc2ccccc2)CCN(C2CCSCC2)CC1	-80.5%
O=C(c1cc(-c2ccccc2)on1)N1CCN(Cc2ccc3c(c2)OCO3)CC1	-50.1%
O=C(NCc1ccco1)/C(=C\c1cccnc1)NC(=O)c1ccccc1F	-51.1%
CC1=N/C(=C/c2cc(Br)cc(Br)c2O)C(=O)O1	17%
CN1CCN(C(=O)c2cc3c(=O)n4ccccc4nc3s2)CC1	-2.57%
COc1ccc(N2C(=O)CC(NC3CCCCNC3=O)C2=O)cc1 (centres unmarked)	8.59%
O=c1c2ccccc2nc(-c2ccccc2)n1CCCN1CCOCC1	-20.4%
COc1ccc(NC(=O)CN2CCN(S(=O)(=O)N(C)C)CC2)cc1	-4.55%
